# PubChem BioAssay AID463173 (ICCB-Longwood Screening Facility, Harvard Medical School, 2010)
# In all, about 52,000 compounds went through this assay and about 4,300 (8.3%) were called active. Cut-off read from the data, not from the text of the source: active = survival mostly below about 52% (no sharp cut-off); inactive = mostly above about 56%. The full list was thinned out, with actives kept by preference.
# Tested on: DeltatarO mutant
# Experiment: S. aureus survival, RN4220 and DeltatarO strains – OD600, teichoic acid synthesis inhibitors, primary screen (AID 463173)
# Conditions: S. aureus RN4220 wild type/DeltatarO growth, OD600, 18 h, active compounds read low, screened at 18.75 µg/mL (by protocol)
row,Compound,survival
1,CC(=O)Nc1cccc(-c2nnc(SCC(=O)c3ccc([N+](=O)[O-])cc3)o2)c1,130% (inactive)
2,CC(C)C(=O)OCc1cc(=O)n2nc(C3CC3)sc2n1,86% (inactive)
3,CCOC(=O)CN1C(C(=O)c2ccccc2)=C(OC(=O)C(C)(C)C)c2ccccc2S1(=O)=O,58% (inactive)
4,Cc1ccc(-c2c(CN3CCN(c4cc(Cl)ccc4C)CC3)csc2C)cc1,51% (inactive)
5,CCOC(=O)c1ccc2c(c1)sc1nc(-c3ccc(OCC)cc3)cn12,44% (active)
6,COc1ccc(Cn2ccc3nc(C)c(C(=O)NCc4ccc(C)cc4)cc3c2=O)cc1,60% (inactive)
7,COc1ccc(-n2c(SC)nc3sc4c(c3c2=O)CCN(C(C)=O)C4)cc1,127% (inactive)
8,Cc1ccc(C)c(CSc2cn(CCNC(=O)c3ccccc3F)c3ccccc23)c1,35% (active)
9,CCOc1cc2c(cc1OCC)C(CC(=O)OC)N(C(=O)Nc1cc(C)cc(C)c1)CC2 (configuration not stated),83% (inactive)
10,O=C(NCCc1nc2ccccc2n1Cc1ccccc1)c1ccco1,113% (inactive)
11,CN1C(=O)c2ccccc2Sc2ccc(NC(=O)N3CCN(c4cccc(Cl)c4)CC3)cc21,87% (inactive)
12,CCn1c(CNC(=O)c2ccc(OC)cc2)nnc1SCC(=O)Nc1cc(C)ccc1C,112% (inactive)
13,O=C(NCCc1ccccc1)c1ccc2c(c1)CCN2S(=O)(=O)c1ccccc1,38% (active)
14,Cn1c(SCc2ccc(F)cc2)nc2ccc(C(=O)NCc3cccc(Cl)c3)cc21,56% (active)
15,O=C(CS(=O)(=O)Cc1ccccc1)Nc1ccc2c(c1)OCO2,69% (inactive)
16,CCCS(=O)(=O)N1CCCC(C(=O)NCCOC)C1 (configuration not stated),55% (inactive)
17,CC(=O)Oc1ccc(Nc2nc3nonc3nc2Nc2ccccc2)cc1,83% (inactive)
18,Cc1ccc(Cn2c(C)c(CNCc3ccc(OC(C)C)cc3)c(C(=O)O)c2C)cc1,121% (inactive)
19,COc1cc(CNCCSc2nnnn2C)ccc1OCc1ccc(Cl)cc1Cl,30% (active)
20,CCOc1ccc(CC(=O)NCCc2csc3nc(-c4ccccc4F)nn23)cc1,91% (inactive)
21,COc1ccc(-c2nc(-c3ccccc3)c(-c3ccc(F)cc3)[nH]2)c(OC)c1C,5% (active)
22,COc1ccc(Br)cc1Cn1nnc(C(=O)Nc2ccc(C)cc2C)c1N,48% (inactive)
23,O=C(Cc1ccc(Cl)cc1)Nc1nnc2n1CCS2,77% (inactive)
24,Cc1nn(S(=O)(=O)c2ccc(C(C)C)cc2)c(C)c1S(=O)(=O)N1CCCCC1,79% (inactive)
25,Cc1nc2ccccn2c(=O)c1NC(=O)c1ccc(F)c(F)c1,99% (inactive)

row,Compound,survival
1,Cc1c(Cl)cccc1NC(=O)c1ccc2c(c1)nnn2C1CCCC1,108% (inactive)
2,COc1ccccc1NC(=O)CSc1nc(-c2ccc(C)cc2)nc2c1Cc1c(CO)cnc(C)c1O2,49% (active)
3,COc1ccccc1OCC(=O)N1CCC(c2nc3ccccc3o2)CC1,0% (active)
4,CCOC(=O)c1c(NC(=O)CCCOc2ccc(C(C)(C)C)cc2)sc2c1CCCC2,14% (active)
5,CC(=O)Nc1c(C)nn(-c2ccccc2)c1N1CCC(C(=O)NCc2ccc(F)cc2)CC1,-1% (active)
6,Nc1ncc(Cc2ccccc2)s1,75% (inactive)
7,CCc1c(C)nc2cc(-c3ccc(OC)c(OC)c3)nn2c1NCC(C)(C)CN(C)C,98% (inactive)
8,COc1ccc(-n2c3c(cc(-c4nc(-c5ccc(C)cc5)cs4)c2=O)C(=O)CC(C)(C)C3)cc1,54% (inactive)
9,COC(=O)CC1Oc2ccc(Cl)cc2-n2cc(-c3ccc(F)cc3)nc21 (configuration not stated),90% (inactive)
10,COc1ccc(-n2nc(C(=O)Nc3cccc(C(F)(F)F)c3)c3c4ccccc4n(C)c3c2=O)cc1,78% (inactive)
11,Oc1ccccc1-c1nc(/C=C/c2ccccc2)nn1-c1ccccc1,7% (active)
12,Cc1ccc(F)c(NC(=O)Nc2ccc3snnc3c2)c1,97% (inactive)
13,Cc1cccc(C(=O)N2CCc3cc(CNC(=O)CSc4ccccc4)ccc32)c1,77% (inactive)
14,Cc1ccc(CN(Cc2ccco2)C(=O)c2oc3c(C)c(C)ccc3c2C)cc1,50% (inactive)
15,O=C(COc1ccccc1Cl)Nc1ccc2oc(-c3ccccc3F)nc2c1,67% (active)
16,Cc1ccc(NC(=O)CN2C(=O)COc3ccc(S(=O)(=O)N4CCCCCC4)cc32)cc1Cl,67% (inactive)
17,COc1ccc(OC)c(-n2c(=O)[nH]c3cc(C(=O)NCCc4ccc(OC)c(OC)c4)ccc3c2=O)c1,76% (inactive)
18,O=C(Nc1ccc(Cl)cc1)N1CCN(c2ccc3nnc(-c4ccc(F)cc4)n3n2)CC1,68% (inactive)
19,CCN(CC)C(=O)CN1C(=O)COc2ccc(S(=O)(=O)N3CCOCC3)cc21,78% (inactive)
20,Cc1ccc2[nH]c3nc(NN)nnc3c2c1,77% (inactive)
21,CCCCCCSc1ncc(C#N)c(N)n1,84% (inactive)
22,CCSc1nc2n(n1)C(c1ccc(C(=O)O)cc1)C(C(=O)Nc1ccccc1C)=C(C)N2 (configuration not stated),84% (inactive)
23,N#Cc1c2c(c(-c3ccccc3)[nH]c1=S)CCCC2,91% (inactive)
24,Cc1cccc(N2CCN(C(=O)Cc3c(C(=O)O)c(C)cn3C)CC2)c1C,96% (inactive)
25,N#C/C(=C\Nc1ccccc1O)c1nc2ccccc2o1,1% (active)

row,Compound,survival
1,CCN(CC)CCNC(=O)c1nn(C)c2c1CS(=O)(=O)c1ccccc1-2,59% (inactive)
2,COc1cc(C2C(C#N)=C(N)Oc3n[nH]c(C(F)(F)F)c32)ccc1OCC(N)=O (configuration not stated),72% (inactive)
3,Nc1c(C(=O)Nc2ccccc2)sc2nc3c(cc12)CN(Cc1ccccc1)CC3,63% (inactive)
4,CCOC(=O)c1cccc(NC(=O)Cn2cnc3nc4c(cc3c2=O)CCCC4)c1,94% (inactive)
5,CC(C)(C)OC(=O)N1CCC(c2c(C(=O)NCc3cccs3)cnn2-c2ccc(F)cc2F)CC1,72% (inactive)
6,CC1(C)c2ssc(=S)c2-c2ccccc2N1C(=O)CSC#N,106% (inactive)
7,CSc1ncc(C(=O)Nc2ccccc2C(=O)c2ccccc2)c(C)n1,64% (inactive)
8,Cc1ccc(S(=O)(=O)CC(=O)N2CCN(c3nc4c(F)cccc4s3)CC2)cc1,-5% (active)
9,CC1CCN(CC(=O)Nc2ccc3ccccc3c2)CC1,107% (inactive)
10,Cc1ccc(NC(=O)CN2C(=O)CCc3cc(S(=O)(=O)N4CCOCC4)ccc32)cc1F,47% (active)
11,CCC(Sc1nc2nccnc2c(=O)n1Cc1ccc(OC)cc1)C(=O)NC1CCCCC1 (configuration not stated),104% (inactive)
12,COCCNC(=O)C1CCN(S(=O)(=O)c2ccc3c(c2)CCCN3C(C)=O)CC1,85% (inactive)
13,CCOc1ccccc1NC(=O)C(c1ccccc1)N1Cc2ccccc2C1=O (configuration not stated),96% (inactive)
14,COc1cc(OC)c(NC(=O)CN(C)S(=O)(=O)c2ccc3c(c2)CCCC(=O)N3)cc1Cl,6% (active)
15,CSc1ccc(CNC(=O)CCn2c(=O)c3cccn3c3ccc(F)cc32)cc1,59% (inactive)
16,Cc1nn2c(C)c(C(=O)NCc3cccc(Br)c3)cnc2c1-c1ccccc1,66% (inactive)
17,O=C(CSc1nc2nccnc2c(=O)n1CCc1c[nH]c2ccccc12)Nc1ccccc1F,46% (active)
18,CCN(CC)c1ccc(CNCCCSc2nnnn2C)cc1,88% (inactive)
19,Cc1cc(NC(=O)C2C3C(=O)N(c4ccccc4Cl)C(C(=O)NC(C)(C)C)C34C=CC2(C)O4)no1 (configuration not stated),108% (inactive)
20,CC1CCN(C(C(=O)O)c2ccccc2)CC1 (configuration not stated),98% (inactive)
21,Cc1ccc(-n2ncc(C(=O)N3CCN(c4ncccn4)CC3)c2C2CCN(C(=O)OC(C)(C)C)CC2)cc1,80% (inactive)
22,O=C(Nc1nc2ccc(F)cc2s1)c1nc(S(=O)(=O)Cc2ccccc2F)ncc1Cl,80% (inactive)
23,O=C(CSc1nc(-c2ccc(Cl)cc2)nc2c1Cc1ccccc1O2)N1CCCCC1,96% (inactive)
24,COc1ccc(-c2cn3c(n2)sc2cc(C(=O)NC4CCCCC4)ccc23)cc1,79% (inactive)
25,Cc1cccc(NC(=O)CCn2nc(C)c3c(C)n(-c4ccccc4)nc3c2=O)c1C,57% (inactive)

row,Compound,survival
1,O=c1[nH]c(Nc2nc3ccccc3o2)nc2ccccc12,95% (inactive)
2,Cc1ccc(NC(=O)CCS(=O)(=O)c2ccc3nc(C)sc3c2)cc1,34% (active)
3,CC(C)CCSc1nnc2n(-c3ccccc3)c(=O)c3c4c(sc3n12)CC(C)CC4 (configuration not stated),70% (inactive)
4,CCCN(CCC)C(=O)CSc1nc2ccccc2c(=O)n1Cc1ccco1,83% (inactive)
5,CC1(C)Cc2[nH]c(=S)c(C#N)cc2CO1,88% (inactive)
6,N#CCC(c1ccccc1)c1ccc2c(c1)OCO2 (configuration not stated),92% (inactive)
7,CCN1CCSc2ccc(C(=O)NCc3ccccc3Br)cc21,62% (inactive)
8,COc1ccc2oc(=O)c(C(=O)N3CCC(C(N)=O)CC3)cc2c1,79% (inactive)
9,C=Cc1ccc(CN2C(=O)N(c3cccc(Cl)c3)S(=O)(=O)c3ccccc32)cc1,64% (inactive)
10,COC(=O)c1ccc(Nc2cc(=O)[nH]c(=O)[nH]2)cc1,79% (inactive)
11,COc1ccccc1NC(=O)C(=O)c1cc(C)n(-c2cc(C)cc(C)c2)c1C,117% (inactive)
12,O=C(OCc1ccccc1F)c1ccc(-c2nnn(Cc3ccccc3)n2)cc1,122% (inactive)
13,Cc1ccc2nc(N3CCN(c4cccc(C)c4C)CC3)c3nncn3c2c1,39% (active)
14,COc1ccc(CNC(=O)CCCN2C(=O)CCn3nc(-c4cn(C)c5ccccc45)cc32)cc1,88% (inactive)
15,CC(C)OCCCn1c(SCC(N)=O)nc2c(sc3ccccc32)c1=O,92% (inactive)
16,CCCCCn1c(C(C)NC(=O)c2ccccc2)nc2ccccc21 (configuration not stated),81% (inactive)
17,COc1ccc(NC(=O)CC2SC(=Nc3ccccc3)N(CCO)C2=O)cc1 (configuration not stated),95% (inactive)
18,CCOC(=O)CNC(=O)Nc1cc(C(=O)NCc2ccccc2OC)ccc1N1CCCC1,80% (inactive)
19,COc1ccc(Cl)cc1C(=O)CSc1nnnn1C1CCCCC1,93% (inactive)
20,CNCC(O)COc1ccccc1 (configuration not stated),94% (inactive)
21,COCCCn1c(SCC(=O)Nc2ccc(F)cc2)nc2c(sc3ccccc32)c1=O,81% (inactive)
22,O=C(CSc1nccn1Cc1ccc(F)cc1)Nc1nc2ccccc2s1,83% (inactive)
